Compound activity from PubChem.
Most compounds without a hit are left out; they make up all but 4.7% or so of the library.
ALR H2O2 inh: human ALR oxidase inhibition via reduced H2O2; P55789; hit rate 3.8% among 290,000; inhibition, % (test concentration not listed); purified ALR, DTT oxidation, H2O2 HRP-luminol luminescence;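 active = mean replicate inhibition above about 79%, with every replicate also reaching it, limit read from the data; inconclusive = only one of the two criteria met; inactive = mean below limit and not every replicate reaching it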
SUMO HTRF inh: SUMOylation inhibition; HTRF SUMOylation assay, SAE1/SAE2 + UBC9, in vitro; P63279; inhibition, % at 35 µM; hit rate 0.36% among 290,000; in the data active = inhibition above about 50%, passing the limit was not always enough; inconclusive = no clear call, values can overlap the other calls
Target sequence (P63279 whole entry, looked up): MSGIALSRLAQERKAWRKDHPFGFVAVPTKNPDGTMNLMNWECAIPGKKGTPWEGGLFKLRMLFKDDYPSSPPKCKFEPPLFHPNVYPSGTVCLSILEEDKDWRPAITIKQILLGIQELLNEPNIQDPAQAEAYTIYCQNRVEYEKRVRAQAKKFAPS
PABP1 MLLE inh: blocks PAM2 peptide binding to the PABP1 MLLE domain. P11940. GST-MLLE / FITC-PAM2 fluorescence polarization. inhibition, % at 20 µM. hit rate 0.36% among 360,000. AID 588489; in the data active = inhibition above about 35%, passing the limit was not always enough;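 note: plate controls were DMSO wells with GST-MLLE for no effect and wells lacking GST-MLLE protein for full effect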
eIF4H FP inh: inhibitors of RNA binding by human eIF4H; inhibition, % at 35 µM; AID 2012; hit rate 0.94% among 290,000; eIF4H fluorescence polarization binding assay;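 note: calls also rest on retests at 20 µM and on dose response follow-up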
Efflux pump inh: antifungal efflux pump inhibition, Nile Red retention | S. cerevisiae Candida pump triplex | hit rate 0.44% among 330,000 | inhibition, % at 10 µM | AID 485275;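 active = plate passing quality check with inhibition over a set limit, or well fluorescence over plate mean plus 4 SD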;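 note: Nile Red retained in pooled yeast measured as flow cytometry median fluorescence; 0% = buffer negative control and 100% = Enniatin B positive control; higher means more Nile Red kept so more efflux inhibition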
PABP FP inh: blocks human PABP binding to poly(A) RNA; fluorescence polarization; hit rate 1% among 290,000; inhibition, % at 35 µM;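 note: calls also rest on retests at 20 µM and on dose response follow-up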
Starred values were filed as active, the others as inactive; ? = inconclusive; nt = no result given. Unless noted, the rule behind the calls is not given here.

SMILES	ALR H2O2 inh	SUMO HTRF inh	PABP1 MLLE inh	eIF4H FP inh	Efflux pump inh	PABP FP inh
O=[N+]([O-])c1cc2ccccc2c(O)c1O	nt	nt	41*	nt	nt	nt
Cn1c(SCc2c(F)cccc2Cl)nc2c(c1=O)SCC2	nt	5	15	-6	0	2
COc1ccc(C(=O)NNC(=O)c2ccncc2)cc1[N+](=O)[O-]	-7	2	4	-6	0	-4
COc1ccc(NC(=O)C2(C)CCCN2C(=O)C(C)C)cc1OC (configuration not stated)	nt	nt	-13	nt	nt	nt
O=C(Nc1ccc(Nc2ccccc2)cc1)c1ccco1	92*	10	15	8	0	-4
O=C(O)CSc1c(-c2ccccc2)[nH]c2ccccc12	98*	8	10	2	0	-5
CCOc1ccc(Cc2nnc(SCC(=O)c3ccc(OC)cc3)o2)cc1	-1	-3	-51	6	0	-2
CCOc1ccc(C(=O)CC(NCc2cccs2)C(=O)O)cc1 (configuration not stated)	97*	22	26	-5	0	-20
CCCn1c(N)c(C(=O)CSc2nnc(-c3cccs3)n2C2CC2)c(=O)[nH]c1=O	nt	nt	0	nt	0	nt
O=C(CCCCC(=O)NNC(=O)COc1ccccc1)NNC(=O)COc1ccccc1	1	16	16	-4	0	7
CCC1CCCCN1Cc1ccc(CNS(=O)(=O)c2ccc3c(c2)oc(=O)n3C)o1 (configuration not stated)	-2	4	-9	55*	0	68*
COc1ccc(N2CCN(CC(O)COc3ccc(C)c(C)c3)CC2)cc1 (configuration not stated)	97*	4	-10	-9	0	2
Cc1noc(C)c1S(=O)(=O)N(C)C[C@H]1Oc2c(NS(=O)(=O)c3cn(C)cn3)cccc2C(=O)N([C@H](C)CO)C[C@@H]1C	nt	nt	1	nt	0	nt
O=C(CSc1nc(O)cc(=O)[nH]1)C1CC1	86*	26	13	3	0	1
NC(=O)C1CCN(c2oc(/C=C/c3ccccc3)nc2S(=O)(=O)c2ccccc2)CC1	21	18	6	-13	0	-7
CCOC(=S)SCC(=O)Nc1nc(-c2ccccc2)cs1	99*	-26	32	-8	0	-6
CCOc1ccc2c(c1)c(N=O)c(O)n2C	-4	3	-3	-7	0	14
CCOc1cc(/C=N/NC(=O)c2ccc(=O)n(C)c2)ccc1O	99*	3	4	-5	0	0
CCc1c(C)sc(NC(=O)c2cc(C)no2)c1C#N	93*	11	31	-12	0	11
O=C(CSCC(=O)Nc1nccs1)Nc1ccccc1	99*	26	10	3	0	-2
COC(C/C=C\C(=O)[C@H](C)OCc1ccccc1)OC	83*	nt	1	nt	nt	nt
CCCCCCSc1ccc([C@@H]2[C@H]3C(=O)N(CC)C(=O)[C@H]3[C@]3(C(=O)OC)CCCN23)cc1	-6	nt	21	nt	0	nt
Cc1cccnc1NC(=O)CSc1ccc2c(c1)OCCO2	nt	nt	21	nt	0	nt
COc1ccc(CSc2nc(C)cc(=O)[nH]2)cc1Br	98*	-17	35	-1	0	-5
O=C1NC(=O)C2(CCCc3c([N+](=O)[O-])cccc32)N1 (configuration not stated)	nt	nt	-8	nt	nt	nt
SMILES	ALR H2O2 inh	SUMO HTRF inh	PABP1 MLLE inh	eIF4H FP inh	Efflux pump inh	PABP FP inh
O=C(/C=C/Nc1ccccc1C(=O)O)c1cccs1	-7	0	-2	-4	0	26
COc1ccc(CCNc2nc(C)c(C(C)=O)s2)cc1OC	-1	8	40*	-13	0	9
O=C(CCCN1C(=O)/C(=C\c2ccccc2)SC1=S)Nc1cccc(C(=O)O)c1	4	13	11	0	0	12
CCn1nc(CC(C)C)cc1C(=O)N1CCCC(Nc2ccc(F)cc2)C1 (configuration not stated)	60	-7	-6	-6	2	6
CC1=C(C(=O)N(C(C)C)C(C)C)CC(CC(=O)NCc2cccs2)C(=O)N1Cc1ccccc1 (configuration not stated)	nt	nt	-1	nt	nt	nt
CC(=O)N1CCC2(CC1)C/C(=N\NC(=S)Nc1ccccc1F)c1cc(O)ccc1O2	1	0	25	10	0	-12
COC(=O)c1[nH]c2ccc(C)cc2c1NS(=O)(=O)c1ccc(F)cc1	79*	-1	24	3	0	10
COc1ccc(N(CC(=O)N2CCN(C)CC2)S(=O)(=O)c2cc(C)ccc2OC)cc1Cl	-1	4	10	4	0	-4
COc1ccc(Cn2nnnc2CN2CCN(c3ccc(OC)cc3)CC2)cc1	19	0	-3	1	1	5
COCCN(C(=O)COC(=O)C12CC3CC(CC(C3)C1)C2)c1c(N)n(Cc2ccccc2)c(=O)[nH]c1=O	nt	nt	14	nt	nt	nt
CCCCCNc1nc(N2CCCC2)c2c(c1C#N)CCN(C)C2	7	22	27	59*	0	57*
Nc1nnc(SCc2ccc(F)cc2)s1	-2	-3	6	-7	0	-1
O=[N+]([O-])c1cc([N+](=O)[O-])c2nonc2c1Nc1ccccc1O	99*	28	20	16	0	22
COc1ccc(O)c(-c2cc(-c3ccccc3[N+](=O)[O-])[nH]n2)c1	99*	-14	-16	-11	0	-10
O=C(c1ccc(CS(=O)Cc2ccc(Cl)cc2)o1)N1CCN(c2ccccc2)CC1 (configuration not stated)	93*	0	2	-14	0	4
O=C(CCCN1C(=O)S/C(=C/C=C/c2ccccc2)C1=O)Nc1ccc(C(=O)O)cc1	nt	0	2	-8	-5	10
CCCn1cnc2cc(NCc3ccccn3)ccc21	nt	14	5	5	0	7
Cc1nc2c3ccccc3nc(NNC(=O)CCC(=O)N3CCN(c4ccc(F)cc4)CC3)n2n1	90*	-9	-13	-6	0	-8
Cc1c(N=C/C=C2\N(C)c3ccccc3C2(C)C)c(=O)n(-c2ccccc2)n1C	93*	22	3	0	0	-6
COCCNC(=O)C1(C)CCN(Cc2ccc3ccccc3c2Br)C1 (configuration not stated)	nt	nt	14	nt	nt	nt
CCOc1ccc(N2C(=O)CSC2c2ccncc2)cc1 (configuration not stated)	100*	9	16	-7	0	13
CCOc1nc(Oc2cccc(C(=O)O)c2)nc(Oc2cccc(C(=O)O)c2)n1	97*	-23	0	-2	0	12
